# Screening data from PubChem BioAssay.
# VLA-4 antagonist: inhibitors of LDV-FITC binding to Mn2+-activated VLA-4, primary screen, Jurkat cells; Integrin alpha-4 (Homo sapiens), P13612; LDV-FITC binding with Mn2+, flow cytometry; 100% = Mn2+-driven binding gain fully reversed; inhibition, % at 10 µM (by protocol); 24,000 compounds, 0.2% hits; AID 529, 2006;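 active means inhibition above 50%; inconclusive means compound itself fluorescent, judged against control cell fluorescence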;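 further: 0% = Mn2+ stimulated cells lacking compound and 100% = ligand binding without Mn2+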
# Target sequence (P13612 whole entry, looked up): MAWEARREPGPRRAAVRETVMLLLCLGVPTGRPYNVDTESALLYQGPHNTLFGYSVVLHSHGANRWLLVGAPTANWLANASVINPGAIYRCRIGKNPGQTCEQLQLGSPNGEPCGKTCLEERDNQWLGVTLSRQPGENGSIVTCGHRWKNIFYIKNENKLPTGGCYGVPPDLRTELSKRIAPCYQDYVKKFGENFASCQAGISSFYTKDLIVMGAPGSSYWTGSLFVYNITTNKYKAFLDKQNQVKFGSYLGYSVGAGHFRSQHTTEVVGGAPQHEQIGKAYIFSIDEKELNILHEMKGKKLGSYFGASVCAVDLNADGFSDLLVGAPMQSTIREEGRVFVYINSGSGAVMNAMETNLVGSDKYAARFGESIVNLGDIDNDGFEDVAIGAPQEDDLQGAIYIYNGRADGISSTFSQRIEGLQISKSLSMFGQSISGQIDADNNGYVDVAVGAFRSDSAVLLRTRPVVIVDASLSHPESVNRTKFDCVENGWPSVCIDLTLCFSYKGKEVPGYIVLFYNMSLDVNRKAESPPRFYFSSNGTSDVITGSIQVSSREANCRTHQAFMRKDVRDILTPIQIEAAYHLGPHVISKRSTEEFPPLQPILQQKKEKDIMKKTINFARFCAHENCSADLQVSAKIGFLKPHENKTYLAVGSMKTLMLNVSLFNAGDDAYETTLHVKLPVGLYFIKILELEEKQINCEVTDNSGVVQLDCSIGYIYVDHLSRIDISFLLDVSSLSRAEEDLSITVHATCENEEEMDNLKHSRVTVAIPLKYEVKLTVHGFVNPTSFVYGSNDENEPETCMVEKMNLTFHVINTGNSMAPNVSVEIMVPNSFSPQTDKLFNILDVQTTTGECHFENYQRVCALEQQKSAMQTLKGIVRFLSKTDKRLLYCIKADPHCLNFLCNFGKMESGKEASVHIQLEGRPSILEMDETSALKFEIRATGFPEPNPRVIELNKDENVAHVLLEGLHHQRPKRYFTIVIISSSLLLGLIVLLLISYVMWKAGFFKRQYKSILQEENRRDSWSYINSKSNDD
# VLA-4 allo ag: enhancers of LDV-FITC binding to VLA-4 integrin, primary screen, Jurkat cells, flow cytometry. activation, % at 10 µM (by protocol). 24,000 tested, under 10 active. Integrin alpha-4 (Homo sapiens), P13612;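 active means fluorescent ligand binding to cells raised by more than 40% of the manganese-induced maximum; inconclusive means compound's own fluorescence above 85% of the ligand control signal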;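 further: 0% = ligand binding without compound and 100% = manganese-stimulated maximal binding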
# Prostate diff: activators of LNCaP prostate cell differentiation, primary screen, flow cytometry side scatter; 24,000 compounds, 0.56% hits; 4 d; side scatter shift, % at 10 µM;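 active means side scatter shift above 30%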;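 further: androgen-responsive LNCaP prostate cancer cells in charcoal-stripped serum medium; percent of cells past a gate set so DMSO wells show 10% shift; higher shift means more granular cells and more differentiation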
# Proteasome disasm: inhibitors of ATP-driven 26S proteasome dissociation, primary screen, biochemical, bead-based flow cytometry, GFP-tagged proteasome; AID 751, 2007; anti-FLAG beads, GFP-proteasome disassembly; inhibition of disassembly, % (concentration not given with the values); 24,000 compounds, 0.2% hits;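 active means inhibition of disassembly above about 33%, limit read from the data; inconclusive means likely self-fluorescent, control bead median signal at least 40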;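 further: plate controls were ATP control with full disassembly for no effect and ATP-gamma-S intact proteasomes for full effect; higher percent means more bead fluorescence retained so stronger block of disassembly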
# Autofluor Jurkat: compound autofluorescence on Jurkat cells, primary screen, artefact control for VLA-4 allosteric ligand project, cell-based, flow cytometry; hits give high values; 1 = vehicle-only cell background; AID 576, 2007; fluorescence ratio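 (tested at 10 µM compound in the well)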; 24,000 compounds, 0.61% hits;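 active means fluorescence ratio above 2.44, which is 1 plus 3 SD of all ratios; inconclusive means signal too bright to measure linearly, ratio around 10 or more; inactive means fluorescence ratio below 2.44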;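 further: green fluorescence of cells measured with 488 nm excitation and 530 nm emission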
# Starred values were filed as active, the others as inactive; u = inconclusive; x = not tested or not shown. Most compounds without a hit are left out; they make up all but 1.6% or so of the library.
SMILES,VLA-4 antagonist,VLA-4 allo ag,Prostate diff,Proteasome disasm,Autofluor Jurkat
COc1ccc(CCN(C)CCCC(C#N)(c2ccc(OC)c(OC)c2)C(C)C)cc1OC (stereo not given),-24,6,3,u,0.98
O=C(CSc1nnc2scc(-c3ccccc3)n12)Nc1nsc(-c2ccccc2)n1,14,-9,8,2,0.92
O=C(CN1CCN(Cc2ccc(Cl)cc2)C1=O)NCCN1CCCC1,u,u,11,49*,0.8
Cc1oc(-c2ccc(Cl)cc2)nc1CN1CCC(C(=O)N2CCc3ccccc3C2)CC1,u,u,11,-1,1.3
Cc1c(C(=O)Nc2ccc3c(c2)OCO3)sc2nc(-c3ccccc3)cn12,20,-3,3,0,1.2
CCOc1c(C)cc2[nH]c(CCC(=O)O)nc2c1C,-28,4,12,1,0.98
Oc1[nH]c2ccccc2c1/C=N/c1nccs1,u,u,8,17,9.6*
Nc1nc2n(n1)C(c1ccccc1Cl)CC(c1ccc(F)cc1)N2 (stereo not given),u,u,3,0,2.7*
Cc1ccc(CCNC(=O)CN2C(=O)COc3ccccc32)cc1,62*,3,11,-1,1.1
CCOC(=O)c1c(C)[nH]c(C(=O)Cn2c(=O)c3c(ncn3CC)n(Cc3ccccc3)c2=O)c1C,16,1,0,70*,1.2
COc1ccc(OC)c(/C=c2\sc3nc(-c4cccs4)nn3c2=O)c1,u,u,19,4,4.1*
CCOC(=O)c1c(NC(=O)c2cc(C3CC3)on2)sc2c1CCCC2,-5,1,11,-2,1
Cc1n[nH]c(C)c1S(=O)(=O)N1CCN(C2CCCCC2)CC1,-11,1,7,1,0.99
Cc1ccc2c(c1)N(CCC(=O)NCCCOC(C)C)C(=O)C(C)O2 (stereo not given),-2,-3,3,1,1
COc1ccccc1CNC(=O)C1CCN(Cc2nc(-c3ccc(Cl)cc3)oc2C)CC1,u,u,32*,6,1.3
Cc1sc(NC(=O)CSc2nc(N)n(CC(=O)c3ccccc3)n2)c(C#N)c1C,-8,1,17,-2,1.1
CN(Cc1ccco1)C(=O)C1CCC(=O)N1Cc1ccc(F)cc1 (stereo not given),2,3,8,-1,1
CC1(C)N=C(c2ccc(Cl)cc2)C(=O)N1,13,6,5,-2,1.1
O=C(Cc1coc(-c2ccc(F)cc2)n1)N1CCOCC1,13,-8,30*,1,1.1
CCOc1ccccc1NC(=O)c1nc[nH]c1C(=O)Nc1ccccc1OCC,-28,12,64*,5,1
Cc1ccsc1C1NC(=O)c2c(sc3c2CCN(C)C3)N1 (stereo not given),u,u,11,3,2.4
CCOC(=O)c1c(-c2ccc(C)o2)csc1NC(=O)CN1CCN(CC)CC1,-3,0,34*,-11,1
COc1ccc(-c2nnc(Nc3nc4c(OC)cccc4s3)o2)cc1,66*,1,3,-1,1.1
CC1=C(C(=O)N2CCc3ccccc32)C2(CCC(C)CC2)OC1=O (stereo not given),u,u,6,3,6*
CC1=C(C)C(=O)NC(Nc2nc(C)c3cc(C)cc(C)c3n2)N1 (stereo not given),-12,-4,4,1,1.1
SMILES,VLA-4 antagonist,VLA-4 allo ag,Prostate diff,Proteasome disasm,Autofluor Jurkat
Cn1c2ccccc2c2cnn(CC(=O)N3CCN(c4ncccn4)CC3)c(=O)c21,-2,-9,3,1,1.3
Cc1oc(-c2cccc(Cl)c2)nc1CN1CCC(C(=O)N2CCN(c3ccccc3F)CC2)CC1,18,-7,34*,9,1.2
Cc1ccc(C2CC(c3ccccc3Cl)n3nc(N)nc3N2)cc1 (stereo not given),-2,1,3,-1,1.1
CCOc1ccccc1NC(=O)Cn1nnc(C(=O)Nc2ccccc2Cl)c1N,u,u,10,1,1.1
CN(CCNC(=O)c1ccc(N2CCCC2=O)cc1)CCc1ccccc1,-10,2,5,-1,1
Cc1ccc(-c2nc(NC(=O)CSc3nnnn3-c3ccccc3)ns2)cc1,51*,-16,13,2,1.2
Clc1cccc(-c2nnc3sc(-c4ccccc4)nn23)c1,-19,0,32*,-2,1.1
CC(C)(C)NC(=O)NC(=O)COc1ccccc1C#N,u,u,11,11,4*
COc1cc2[nH]c(=O)n(CCCCCC(=O)NCCc3c[nH]c4ccccc34)c(=O)c2cc1OC,18,-3,x,x,0.99
CC1(C)CC(=O)c2c(-c3cccs3)n[nH]c2C1,2,-6,2,-1,1.1
N=c1n(CCN2CCCCC2)c2ccccc2n1CC(O)COc1ccccc1 (stereo not given),-12,2,64*,5,1.1
CCOc1ccc(NC(=O)c2oc3ccccc3c2NC(=O)C(C)C)cc1,u,u,16,0,2.5*
CC1(C)CC(=O)C(CCC(=O)c2ccccc2)C(C)(C)N1 (stereo not given),u,u,2,1,1.1
Cc1cccn2c(=O)c3cc(C(=O)NC4CCCC4)c(=N)n(C4CCCC4)c3nc12,9,-3,19,3,1.2
O=C(CSc1ncnc2c1nnn2Cc1ccccc1F)N1CCN(c2ccccc2)CC1,37,-11,7,2,1.3
COc1ccc(NC(=O)c2nc[nH]c2C(=O)Nc2ccccc2C)cc1,u,8,8,-1,1.1
COCCNC(=O)C1CCCN(c2nn3c(=O)cc(C)nc3s2)C1 (stereo not given),3,-2,13,3,1.1
COc1ccc(-c2ccc(-c3noc(-c4ccccc4)n3)c(OC)n2)cc1,-5,6,34*,25,1
Cc1oc(-c2ccc(Cl)cc2)nc1CN1CCC(C(=O)N2CCN(Cc3ccccc3)CC2)CC1,u,u,78*,32,1.2
Cc1c(C(=O)Nc2ccccc2)sc2nc(-c3ccccc3)cn12,74*,-11,4,0,1.3
COc1nc(-c2ccc(Cl)cc2)ccc1-c1noc(-c2ccncc2)n1,-12,0,8,3,1.1
COc1ccc(-c2nc(C(N)=O)c3[nH]c(=O)n(-c4cccc(Cl)c4)c3n2)cc1OC,u,u,7,5,4.5*
COc1ccc(NC(=O)C2=C(C)C(=O)OC23CCC(C)CC3)c(OC)c1 (stereo not given),u,u,3,-3,1.8
Cc1nc2ncnn2c(C)c1CCC(=O)N1CCOCC1,4,2,8,0,1.1
